Rows were chosen to be rich in hits. Some 2.7% of all compounds tested hit in one or more screens of this group.
GLP-1R agonist: qHTS of GLP-1 Receptor Agonists; Glucagon-like peptide 1 receptor (Homo sapiens), P43220; actives 0.007% (n = 380,000); HEK293 GLP-1R CRE-luciferase, luminescence, 4-6 h; cells express a hypersensitive GLP-1R form; Potency, µM (titrated, usually from 45.6 µM), for inactives: at the top dose activation, most hits filed as activators; also: % of control where 0% means no effect
TrxR1 substrate: qHTS Assay for Substrates of Mammalian Selenoprotein Thioredoxin Reductase 1 (TrxR1): qHTS | AID 588456, 2011 | purified TrxR1 substrate turnover, NADPH consumption readout | Potency, µM (series often up to 114 µM), for the others: top-dose activity change, negative = substrate turnover | actives 0.01% (n = 390,000); also: % is scaled to controls: 0 for no effect and ±100 for the full control effect; nearly all actives have a fitted effect of over 50% in size
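Rat TrxR1, dispensed at 90 nM, was prereduced with 400 uM NADPH (final) for 5 min at ~22 deg C, then incubated with compound 15 min before 400 uM selenite. A first-read NADPH fluorescence drop versus no-compound background flagged substrates.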
TrxR1 inh: qHTS Assay for Inhibitors of Mammalian Selenoprotein Thioredoxin Reductase 1 (TrxR1): qHTS; Potency, µM (doses to about 114 µM), for the others: at the top dose activity change, negative = inhibition, most hits filed as inhibitors; actives 1% (n = 390,000); recombinant rTrxR1, NADPH fluorescence consumption, selenite substrate; Thioredoxin reductase 1, cytoplasmic (Rattus norvegicus), O89049; also: % is scaled to controls: 0 for no effect and ±100 for the full control effect; nearly all actives have a fitted effect of over 65% in size
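Rat TrxR1 (90 nM in the dispensed reagent) was pre-reduced with 400 uM NADPH for 5 min at room temperature, then incubated with compound for 15 min. After 400 uM selenite was added, NADPH fluorescence (Ex 340/Em 450 nm) was followed for 8 min.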
GLP-1R inv ag: qHTS of GLP-1 Receptor Inverse Agonists (Inhibition Mode) | actives 1.6% (n = 410,000) | HEK293 GLP-1R CRE-luciferase, luminescence, 24 h; GLP-1R form is constitutively active | Potency, µM (highest dose often 38.3 µM), for the others: at the highest dose activity change, negative = inhibition, usual class: inhibitors; also: % is scaled to controls: 0 for no effect and ±100 for the full control effect; nearly all actives have a fitted effect of over 55% in size
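GLP-1R inverse agonism mode: basal reporter luminescence in engineered HEK293 cells measured after one day of compound exposure at 37 deg C, with a 12 min room-temperature detection step.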
HEK293 tox: qHTS of GLP-1 Receptor Inverse Agonists: Cytotox Screen. actives 0.13% (n = 410,000). AID 624418, 2012. Potency, µM (highest dose often 38.3 µM), for the others: top-dose activity change, negative = inhibition, actives largely listed as inhibitors. HEK293 cAMP-luciferase reporter cells, luminescence, 24 h;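 also: loss of luciferase light is scored as toxicity; % is scaled to controls: 0 for no effect and ±100 for the full control effect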
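1536-well qHTS counterscreen of the MLSMR; 200 cells/uL, 12 h pre-incubation, 23 nL cpd, 24 h at 37 deg C 5% CO2, luciferase detection reagent, 12 min RT, luminescence. Inhibition = undesired.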
IDH1 R132H inh: qHTS for Inhibitors of mutant isocitrate dehydrogenase 1 (IDH1): qHTS. IDH1-R132H enzyme, NADPH consumption, diaphorase/resazurin fluorescence. Potency, µM (top dose mostly 76.6 µM), for inactives: top-dose activity change, negative = inhibition, usual class: inhibitors. actives 0.093% (n = 390,000); also: % is scaled to controls: 0 for no effect and ±100 for the full control effect; nearly all actives have a fitted effect of over 65% in size
Target sequence (O75874 whole entry R132H, stated change not applied): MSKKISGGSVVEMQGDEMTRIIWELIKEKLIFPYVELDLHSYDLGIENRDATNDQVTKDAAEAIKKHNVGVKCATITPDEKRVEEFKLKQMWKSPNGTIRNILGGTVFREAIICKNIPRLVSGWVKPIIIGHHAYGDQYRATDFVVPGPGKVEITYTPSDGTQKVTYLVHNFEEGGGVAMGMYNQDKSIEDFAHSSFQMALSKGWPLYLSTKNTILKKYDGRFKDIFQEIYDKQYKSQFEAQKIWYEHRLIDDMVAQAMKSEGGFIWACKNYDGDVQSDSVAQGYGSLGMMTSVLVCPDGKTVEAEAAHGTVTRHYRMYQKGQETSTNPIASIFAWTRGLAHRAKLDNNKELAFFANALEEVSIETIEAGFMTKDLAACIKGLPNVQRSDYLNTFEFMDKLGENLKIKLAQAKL
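IDH1-R132H (0.5 ug/mL) preincubated 30 min with compound, then NADPH (0.016 mM) and alpha-KG (2 mM) added; 80 min at RT, pH 7.5. Remaining NADPH coupled via diaphorase/resazurin to fluorescence (540/590 nm); concentration-response curves normalized to no-enzyme control.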
* marks the source's active call; other numbers are inactive results; ? = inconclusive; / = no result shown; [ ] = dose if it differs, or a comment. Calls follow the shape of the dose curve; as a rule, active = well fitted curve in the direction sought with a large enough effect; inconclusive = small, poorly fitted or top-dose-only effect, or another doubt; inactive = no such curve, though single readings can be large; an effect the other way counts as inactive or inconclusive. Potency is read from the fitted curve at half-maximal effect.

SMILES	GLP-1R agonist	TrxR1 substrate	TrxR1 inh	GLP-1R inv ag	HEK293 tox	IDH1 R132H inh
COc1ccc(C(=O)Nc2ccccc2-c2ccccc2)cc1Cl	13%	1%	16%	?	-3%	3%
O=C(NCC1CCCO1)C(c1cccs1)N(Cc1ccccc1)C(=O)c1ccc(-c2ccccc2)[nH]1 (configuration not stated)	0%	0%	5%	?	-25%	0%
O=C(Nc1ccc(NC(=O)N2CCN(c3ccccc3O)CC2)cc1)N1CCN(c2ccccc2O)CC1	10%	6%	13%	5µM*	-25%	5%
Cc1ccccc1OCC(=O)Nc1sc2c(c1C#N)CC(C)(C)NC2(C)C	18%	-5%[0.0914 µM]	9%	?	4%	2%
COc1ccc(Cl)cc1NC(=O)N1CCN(S(=O)(=O)c2ccc3c(ccn3C)c2)CC1	0%	-6%[57.1 µM]	7%[57.1 µM]	-11%	-4%	-4%
COc1ccc(/C=N/NC(=O)c2cccnc2)cc1CN1CCc2cc(OC)c(OC)cc2C1C (configuration not stated)	3%	2%[57.1 µM]	-11%[57.1 µM]	-30%	1%	3%
COc1ccc(C(=O)N2CCCCC2CCN2CCOCC2)cc1 (configuration not stated)	/	2%	13%	15%	0%	2%
CCN1CCN(C2=C(NS(=O)(=O)c3ccc(C)cc3)C(=O)c3ccccc3C2=O)CC1	-7%	-2%	79µM*	?	?	7%
Cc1ccccc1NC(=O)/C(=C/c1ccco1)c1ccccc1	2%	8%[57.1 µM]	13%[57.1 µM]	?	-1%	4%
CN(C)c1cccc(-c2nnc(SCC(=O)NCc3ccco3)n2C)c1	/	2%	-21%	/	/	/
O=c1c(C(c2ccc(Br)cc2)c2c(O)nc3n(c2=O)CCS3)c(O)nc2n1CCS2	0%	4%	1.6µM*	-37%	1%	-1%
COc1ccc2oc(C(=O)N3CCN(C(c4ccccc4)c4ccccc4)CC3)c(C)c2c1	11%	-9%[57.1 µM]	5%	5.6µM*	1%	0%
CC[C@@H]1OC(=O)C[C@H](O)[C@@H](C)[C@@H](O[C@H]2O[C@@H](C)[C@H](O[C@@H]3C[C@](C)(O)[C@H](O)[C@@H](C)O3)[C@@H](N(C)C)[C@@H]2O)[C@@H](C=O)C[C@@H](C)C(=O)/C=C/C(C)=C[C@@H]1CO[C@H]1O[C@@H](C)[C@H](O)[C@H](OC)[C@@H]1OC	1%	/	/	/	/	/
Cc1nn(C)c(C(=O)Sc2cccc(Cl)c2)c1[N+](=O)[O-]	-3%	-9%	2µM*	-31%	-11%	0%
NC(=O)Oc1ccc(Cc2ccccc2)cc1	7%	/	/	/	/	/
O=C(Nc1ccccc1)Nc1csc2ccccc12	0%	2%[57.1 µM]	14%[57.1 µM]	8.9µM*	0%	20%
c1ccc(CN2CCN(CCOCCOc3cccc4ccccc34)CC2)cc1	0%	7%[57.1 µM]	23%[57.1 µM]	7.9µM*	?	15%
CN(CC(=O)Nc1ccc(Cl)cc1)CC(=O)Nc1sc2c(c1C(N)=O)CCC2	2%	/	/	4µM*	-53%	-3%
O=C(/C=C/c1ccco1)N(Cc1ccc(F)cc1)C1CCS(=O)(=O)C1 (configuration not stated)	14%	-6%	45µM*	3%	10%	3%
Cc1ccc(S(=O)(=O)/C(=C/Cl)NC(=O)c2ccccc2)cc1	-8%	-12%	?	10µM*	6.3µM*	1%
NS(=O)(=O)Nc1c(Br)cc(Br)c2cccnc12	/	9%[0.457 µM]	28µM*	/	/	/
CCOC(=O)c1nnn(C(CC)C(=O)Nc2c(C)cccc2C)c1C(=O)OCC (configuration not stated)	/	-2%	3%	0%	7%	5%
COc1ccccc1NC(=O)c1cc2c(n(-c3ccc(C)cc3)c1=O)CC(C)(C)CC2=O	1%	6%	8%	-1%	-16%	-7%
O=c1c(Cl)c(NCCCO)cnn1-c1nc2ccccc2[nH]1	-30%	-2%	3.5µM*	-25%	?	3%
CCOc1ccc(CNC(=O)c2cc(=O)[nH]c3ccc(S(=O)(=O)N4CCCC4)cc23)cc1	/	4%[57.1 µM]	21%[57.1 µM]	6%	-24%	-3%
SMILES	GLP-1R agonist	TrxR1 substrate	TrxR1 inh	GLP-1R inv ag	HEK293 tox	IDH1 R132H inh
Cc1ccc(/C=N/NC(=O)CSc2nc3ccccc3n2Cc2ccccc2)o1	16%	-15%	7%[57.1 µM]	5%	-12%	4%
O=c1c2ccccc2n(Cc2ccccc2F)c(=O)n1-c1cccc(F)c1	-1%	7%	18%	1%	1%	16%
Cc1ccc(NCc2cccn2-c2nnc(N3CCC(C(=O)NCCc4ccc(Cl)cc4)CC3)s2)cc1	/	3%	11%	10µM*	-13%	/
CC(C)c1c(C(=O)N/N=C/c2cccc3ccccc23)nnn1-c1nonc1N	-2%	-7%	12%	6.3µM*	-20%	-2%
CCOc1ccc(C(=O)NCC(c2cccs2)S(=O)(=O)c2ccccc2)cc1 (configuration not stated)	/	-2%[57.1 µM]	2%[57.1 µM]	?	2%	20%
CCN(CC)S(=O)(=O)c1cccc(NC(=O)CN(C)C2CCCCC2)c1	9%	9%[57.1 µM]	14%[57.1 µM]	?	0%	7%
Cn1c(=O)cc(SCC(=O)NCCc2ccc(Cl)cc2)c2cc(Cl)ccc21	0%	-2%	26%	-12%	9%	0%
Cc1nc(-c2ccc(NC(=O)c3ccco3)cc2)cs1	-6%	0%	24%	1µM*	24%	-1%
CN[C@H]1C[C@H]2c3[nH]c4ccc(-c5ccc(OC)cc5)cc4c3CCN2C(=O)[C@H]1[C@H](C)O	-5%	/	/	5.6µM*	?	13%
O=C(/C=C/Nc1ccccc1)c1ccc(Cl)cc1Cl	-4%	0%	11%	11µM*	10%	6%
Cc1ccc(-c2ccc(C(=O)NCc3ccc(Cl)cc3)o2)c2ccccc12	1%	12%	32µM*	?	-16%	-1%[38.3 µM]
COC(=O)c1c(NC(=O)C2c3ccccc3Oc3ccccc32)sc2c1CCC(C)C2 (configuration not stated)	/	3%	29%	-9%	-3%	-7%
COc1ccccc1CN(Cc1nc2ccccc2c(=O)[nH]1)C(=O)Nc1ccc(C)cc1	6%	3%	27%	10µM*	?	2%
O=C(CSc1nnc(-c2ccc(Cl)cc2)n1Cc1ccco1)c1cccs1	2%	-6%	35µM*	0%	3%	5%
Cc1nc2ccccc2nc1/C=C/c1ccc(N(C)C)cc1	/	-12%	?	/	/	/
COc1cccc(C2=C(C(C)=O)Sc3nncn3N2C(C)=O)c1	/	1%[57.1 µM]	-28%[57.1 µM]	-16%	-2%	?

Screening data (PubChem BioAssay)
